Data published in PubChem BioAssay (NCI).
The panel holds about 83,000 compounds, 20% with a hit somewhere; the sample as a whole holds those more often.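 Assay: single dose, 48 h. Readout: percent growth (0 = no net growth; negative = cell death). Active: <10.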 Unmarked numbers belong to inactive results. Activity calls are given as the source filed them.

Test system: SK-OV-3 ovarian
Test: NCI-60 one-dose screen, 48 h (100 = growth as untreated, 0 = no growth, -100 = all killed)
Settings: 10 µM unless noted

Structure (SMILES)	growth
CC(C)(C)CC(C)(C)c1ccc(OCCOCC[N+](C)(C)CC(=O)[O-])cc1	109%
CN(CSc1ccc(Cl)cc1)c1ccc(CSc2ccc(Cl)cc2)cc1	108%
COc1ccc(C2(Cl)c3ccccc3N(c3ccccc3)c3ccccc32)cc1	-11.1% (active)
CCCCC(=O)OC1CCCCC1C (configuration not stated)	89.4%
O=P(O)(c1ccccc1)c1ccccc1I	86.8%
O=c1[nH]c(=S)[nH]c2nc[nH]c12	112%
OCC(CO)(CCl)CCl	88.5%
C#CCC(C)(O)/C=C/C1=C(C)CCCC1(C)C (configuration not stated)	92.3%
O=c1[nH]ncc(Br)c1Br	122%
Cc1ccc2[nH]cc(-c3nc(-c4cn(C)c5ncccc45)cs3)c2c1	102%
CC(=O)OC(C)COc1ccc(-c2ccccc2)cc1 (configuration not stated)	109%
Fc1ccc2[nH]cc(-c3nc(-c4c[nH]c5ncccc45)cs3)c2c1	58.9%
Cc1oc(-c2ccccc2Cl)cc1C(=O)Nc1ccc(S(N)(=O)=O)cc1	98.5%
CCC(CC)C(=O)OC(C)COc1ccc(C(C)(C)C)cc1 (configuration not stated)	102%
N=C(N)c1ccc(S(N)(=O)=O)cc1	115%
O=C1C=C(C(O)c2ccc(O)cc2)C(=O)c2ccccc21 (configuration not stated)	85.8%
N#C/C(=C\c1ccc(-c2ccc(F)cc2)o1)c1nc(-c2ccco2)cs1	103%
Cc1ccc(-c2ccc(/C=C(\C#N)c3nc(-c4ccco4)cs3)o2)cc1	101%

Structure (SMILES)	growth
O=C(O)/C(=C/c1ccc(O)cc1)c1ccccc1	112%
Cc1ccc2c(c1)c(-c1nc(-c3c[nH]c4ncccc34)cs1)cn2C	102%
CCCC1CCCCN1C(=O)OCC(C)C (configuration not stated)	110%
COc1ccc(OCC(CO)N2CCN(c3ccccc3)CC2)cc1 (configuration not stated)	106%
N#CC1=C(N)Oc2c(c(N)nn2-c2ccccc2)C1c1ccc(Cl)cc1 (configuration not stated)	81.7%
c1ccc2c(-c3nc(-c4c[nH]c5ncccc45)cs3)c[nH]c2c1	88.6%
OCC1OC(n2cnc3c(Cl)ncnc32)CC1O (configuration not stated)	104%
Cn1cc(-c2nc(-c3c[nH]c4ncccc34)cs2)c2cc(Br)ccc21	91.9%
CC(c1ccccc1)N1C(=O)C(C2SC(=S)N(C(C)c3ccccc3)C2=O)SC1=S (configuration not stated)	106%
Cn1c(=O)c2c(nc(N3CCCC3)n2C)n(C)c1=O	103%
Cn1cccc1/C=C1/SC(=S)N(CCc2ccc(O)cc2)C1=O	83.5%
CCSc1ncnc2c1ncn2C1OC(CO)C(O)C1O (configuration not stated)	41.3%
CN(C)CCCCC(C(=O)CBr)(c1ccccc1)c1ccccc1	79.1%
CCCCCC1CCCCN1C(=O)OCC (configuration not stated)	98.5%
O=C(/C=C/c1ccc2ccccc2c1)Nc1ncc(Cc2ccccc2)s1	87.8%
Cn1cc(-c2csc(-c3cn(C(=O)OC(C)(C)C)c4ccccc34)n2)c2cccnc21	74.9%
CCCCCCCN(CCCCCCC)C(=N)c1ccnc2ccccc12	36.8%

Test system: IGROV1 ovarian
Test: as above
Settings: 10 µM unless noted

Structure (SMILES)	growth
CC(C)(C)CC(C)(C)c1ccc(OCCOCC[N+](C)(C)CC(=O)[O-])cc1	100%
CN(CSc1ccc(Cl)cc1)c1ccc(CSc2ccc(Cl)cc2)cc1	42.9%
COc1ccc(C2(Cl)c3ccccc3N(c3ccccc3)c3ccccc32)cc1	17.5%
CCCCC(=O)OC1CCCCC1C (configuration not stated)	106%
O=P(O)(c1ccccc1)c1ccccc1I	96.2%
O=c1[nH]c(=S)[nH]c2nc[nH]c12	105%
OCC(CO)(CCl)CCl	109%
C#CCC(C)(O)/C=C/C1=C(C)CCCC1(C)C (configuration not stated)	102%
O=c1[nH]ncc(Br)c1Br	51.2%
Cc1ccc2[nH]cc(-c3nc(-c4cn(C)c5ncccc45)cs3)c2c1	108%
CC(=O)OC(C)COc1ccc(-c2ccccc2)cc1 (configuration not stated)	112%
Fc1ccc2[nH]cc(-c3nc(-c4c[nH]c5ncccc45)cs3)c2c1	32.5%
O=C1C(Cl)=C(Nc2ccc(S(=O)(=O)c3ccc(NC4=C(Cl)C(=O)c5ccccc5C4=O)cc3)cc2)C(=O)c2ccccc21	-18.5% (active)
Cc1oc(-c2ccccc2Cl)cc1C(=O)Nc1ccc(S(N)(=O)=O)cc1	113%
CCC(CC)C(=O)OC(C)COc1ccc(C(C)(C)C)cc1 (configuration not stated)	112%
CCCCC/C(=C\c1ccccc1)C1OC(C)C(C)O1 (configuration not stated)	112%
N=C(N)c1ccc(S(N)(=O)=O)cc1	110%
O=C1C=C(C(O)c2ccc(O)cc2)C(=O)c2ccccc21 (configuration not stated)	86.3%
Cc1ccc(-c2ccc(/C=C(\C#N)c3nc(-c4ccco4)cs3)o2)cc1	63.5%

Structure (SMILES)	growth
Cn1cc(-c2nc(-c3c[nH]c4ncccc34)cs2)c2cc(Cl)ccc21	46.3%
O=C(O)/C(=C/c1ccc(O)cc1)c1ccccc1	99%
Cc1ccc2c(c1)c(-c1nc(-c3c[nH]c4ncccc34)cs1)cn2C	99.2%
CCCC1CCCCN1C(=O)OCC(C)C (configuration not stated)	101%
COc1ccc(OCC(CO)N2CCN(c3ccccc3)CC2)cc1 (configuration not stated)	112%
N#CC1=C(N)Oc2c(c(N)nn2-c2ccccc2)C1c1ccc(Cl)cc1 (configuration not stated)	84.5%
c1ccc2c(-c3nc(-c4c[nH]c5ncccc45)cs3)c[nH]c2c1	59.3%
OCC1OC(n2cnc3c(Cl)ncnc32)CC1O (configuration not stated)	98.9%
Cn1cc(-c2nc(-c3c[nH]c4ncccc34)cs2)c2cc(Br)ccc21	76%
CC(c1ccccc1)N1C(=O)C(C2SC(=S)N(C(C)c3ccccc3)C2=O)SC1=S (configuration not stated)	76.5%
Cn1c(=O)c2c(nc(N3CCCC3)n2C)n(C)c1=O	98.5%
CCSc1ncnc2c1ncn2C1OC(CO)C(O)C1O (configuration not stated)	2.14% (active)
CN(C)CCCCC(C(=O)CBr)(c1ccccc1)c1ccccc1	44.4%
CCCCCC1CCCCN1C(=O)OCC (configuration not stated)	104%
O=C(/C=C/c1ccc2ccccc2c1)Nc1ncc(Cc2ccccc2)s1	55.6%
COc1ccc2c(c1)c(-c1nc(-c3c[nH]c4ncccc34)cs1)cn2C	59.8%
Cn1cc(-c2csc(-c3cn(C(=O)OC(C)(C)C)c4ccccc34)n2)c2cccnc21	59.8%
CCCCCCCN(CCCCCCC)C(=N)c1ccnc2ccccc12	4.57% (active)
